# According to PubChem BioAssay AID1159580 (chemical genetic matrix, 2015):
# The campaign covered roughly 5,500 compounds. About 2,000 (36%) were called active. Inconclusive results (about 18%) are left out. This is one part of the list. A number with no mark means an inactive call. Rule as the data show it: active = normalized growth mostly below about 0.91 (no sharp cut-off); inconclusive = no clear call, values can overlap the other calls; inactive = mostly above about 0.92.
# Test: chemical genetic growth profiling, strain panel (AID 1159580);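 also: tested at 20 µM; growth read once vehicle control cultures reached saturation at 30 °C; 1 = growth at the plate median or of vehicle wells; lower values mean less growth of the strain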
# Settings: S. cerevisiae deletion strains, growth OD
structure (smiles),measurement,setting,value
Nc1nc2c(nc(Br)n2C2OC3COP(=O)(O)O[C@@H]3C2O)c(=O)[nH]1 (stereo partly specified),normalized growth,"locus YAL040C, strain CLN3, hits give low values",0.947
same,normalized growth,"locus YDR363W, strain ESC2, hits give low values",0.993
same,normalized growth,"locus YER002W, strain NOP16, hits give low values",1.02
same,normalized growth,"locus YGR229C, strain SMI1, hits give low values",1.02
same,normalized growth,"locus YMR307W, strain GAS1, hits give low values",0.998
same,normalized growth,"locus YNL153C, strain GIM3, hits give low values",1.05
same,normalized growth,"locus YNL175C, strain NOP13, hits give low values",1.02
same,normalized growth,"locus YNL197C, strain WHI3, hits give low values",1.01
same,normalized growth,"locus YNL224C, strain SQS1, hits give low values",1.02
same,normalized growth,"locus YOR083W, strain WHI5 (second series), hits give low values",1.02
COc1cc(OC)cc(/C(N)=N\O)c1,normalized growth,"locus YAR019C, strain CDC15, hits give low values",0.981
same,normalized growth,"locus YBL105C, strain PKC1, hits give low values",0.99
same,normalized growth,"locus YBR135W, strain CKS1, hits give low values",0.986
same,normalized growth,"locus YBR136W, strain MEC1, hits give low values",0.975
same,normalized growth,"locus YBR160W, strain CDC28, hits give low values",0.993
same,normalized growth,"locus YDL017W, strain CDC7, hits give low values",0.989
same,normalized growth,"locus YDL028C, strain MPS1, hits give low values",0.982
same,normalized growth,"locus YDL101C, strain DUN1, hits give low values",0.992
same,normalized growth,"locus YDL108W, strain KIN28, hits give low values",0.982
same,normalized growth,"locus YDL132W, strain cdc53, hits give low values",0.997
same,normalized growth,"locus YDL214C, strain PRR2, hits give low values",0.956
same,normalized growth,"locus YDR052C, strain DBF4, hits give low values",0.991
same,normalized growth,"locus YDR054C, strain cdc34, hits give low values",0.992
same,normalized growth,"locus YDR226W, strain ADK1, hits give low values",0.994
same,normalized growth,"locus YDR477W, strain SNF1, hits give low values",0.958
same,normalized growth,"locus YER123W, strain YCK3, hits give low values",0.927
same,normalized growth,"locus YER133W, strain GLC7, hits give low values",0.971
same,normalized growth,"locus YFL009W, strain cdc4, hits give low values",0.991
same,normalized growth,"locus YFL029C, strain CAK1, hits give low values",0.975
same,normalized growth,"locus YFR003C, strain YPI1, hits give low values",0.99
same,normalized growth,"locus YFR019W, strain FAB1, hits give low values",0.961
same,normalized growth,"locus YFR028C, strain CDC14, hits give low values",0.994
same,normalized growth,"locus YGR040W, strain KSS1, hits give low values",0.959
same,normalized growth,"locus YGR052W, strain FMP48, hits give low values",1.02
same,normalized growth,"locus YGR092W, strain DBF2, hits give low values",0.943
same,normalized growth,"locus YHR030C, strain SLT2, hits give low values",0.874
same,normalized growth,"locus YHR079C, strain IRE1, hits give low values",0.909
same,normalized growth,"locus YHR082C, strain KSP1, hits give low values",0.994
same,normalized growth,"locus YHR205W, strain SCH9, hits give low values",0.891
same,normalized growth,"locus YIL147C, strain SLN1, hits give low values",0.963
same,normalized growth,"locus YJL095W, strain BCK1, hits give low values",0.875
same,normalized growth,"locus YJL128C, strain PBS2, hits give low values",0.967
same,normalized growth,"locus YJL157C, strain FAR1, hits give low values",0.983
same,normalized growth,"locus YJR016C, strain ILV3, hits give low values",0.997
same,normalized growth,"locus YJR066W, strain TOR1 (second series), hits give low values",0.929
same,normalized growth,"locus YJR066W, strain TOR1, hits give low values",0.966
same,normalized growth,"locus YKL048C, strain ELM1, hits give low values",0.962
same,normalized growth,"locus YKL067W, strain YNK1, hits give low values",0.961
same,normalized growth,"locus YKL101W, strain HSL1, hits give low values",0.925
same,normalized growth,"locus YKL193C, strain SDS22, hits give low values",0.992
same,normalized growth,"locus YKL203C, strain TOR2, hits give low values",1.01
same,normalized growth,"locus YLR113W, strain HOG1, hits give low values",0.847 (active)
same,normalized growth,"locus YLR133W, strain CKI1, hits give low values",0.958
same,normalized growth,"locus YLR403W, strain SFP1, hits give low values",0.937
same,normalized growth,"locus YML070W, strain DAK1, hits give low values",0.943
same,normalized growth,"locus YMR001C, strain CDC5, hits give low values",0.991
same,normalized growth,"locus YMR205C, strain PFK2 (second series), hits give low values",0.963
same,normalized growth,"locus YMR277W, strain FCP1, hits give low values",0.997
same,normalized growth,"locus YNL006W, strain LST8, hits give low values",0.993
same,normalized growth,"locus YNL020C, strain ARK1, hits give low values",0.959
same,normalized growth,"locus YNL161W, strain CBK1, hits give low values",0.988
same,normalized growth,"locus YNL183C, strain NPR1, hits give low values",0.95
same,normalized growth,"locus YNL207W, strain RIO2, hits give low values",0.988
same,normalized growth,"locus YNL222W, strain SSU72, hits give low values",0.991
same,normalized growth,"locus YNL307C, strain MCK1 (second series), hits give low values",0.951
same,normalized growth,"locus YOL078W, strain AVO1, hits give low values",0.991
same,normalized growth,"locus YOL136C, strain PFK27, hits give low values",0.955
same,normalized growth,"locus YOR061W, strain CKA2, hits give low values",0.925
same,normalized growth,"locus YOR119C, strain RIO1, hits give low values",0.983
same,normalized growth,"locus YOR231W, strain MKK1, hits give low values",0.904
same,normalized growth,"locus YOR329C, strain SCD5, hits give low values",0.987
same,normalized growth,"locus YPL031C, strain PHO85, hits give low values",0.958
same,normalized growth,"locus YPL153C, strain RAD53, hits give low values",0.943
same,normalized growth,"locus YPL204W, strain HRR25, hits give low values",0.973
same,normalized growth,"locus YPL209C, strain IPL1, hits give low values",0.988
same,normalized growth,"locus YPL256C, strain CLN2, hits give low values",0.891
same,normalized growth,"locus YPR025C, strain CCL1, hits give low values",0.986
same,normalized growth,"locus YPR106W, strain ISR1, hits give low values",0.988
same,normalized growth,"locus YPR111W, strain DBF20, hits give low values",0.986
same,normalized growth,"strain NNK1, hits give low values",0.992
same,normalized growth,"strain TSCII, hits give low values",0.996
